In PubChem BioAssay (EPA / NIEHS):
Records with an inconclusive call do not appear. Active and inactive are the calls of the source. The calls were made as follows: active = hit-call score of the fitted dose curve at least 0.9, where 1 is the maximum; inconclusive = response in the unintended direction; inactive = score below 0.9.

biological target: Adra2b (gene 24174) (UniProt P19328); test: NVS_GPCR_rmAdra2B: NovaScreen (NVS) G Protein-Coupled Receptor Assay for hybird cells Adrenergic, Alpha 2B Receptor (Adra2B) (AID 2283306)
Sequence (P19328 whole entry, looked up): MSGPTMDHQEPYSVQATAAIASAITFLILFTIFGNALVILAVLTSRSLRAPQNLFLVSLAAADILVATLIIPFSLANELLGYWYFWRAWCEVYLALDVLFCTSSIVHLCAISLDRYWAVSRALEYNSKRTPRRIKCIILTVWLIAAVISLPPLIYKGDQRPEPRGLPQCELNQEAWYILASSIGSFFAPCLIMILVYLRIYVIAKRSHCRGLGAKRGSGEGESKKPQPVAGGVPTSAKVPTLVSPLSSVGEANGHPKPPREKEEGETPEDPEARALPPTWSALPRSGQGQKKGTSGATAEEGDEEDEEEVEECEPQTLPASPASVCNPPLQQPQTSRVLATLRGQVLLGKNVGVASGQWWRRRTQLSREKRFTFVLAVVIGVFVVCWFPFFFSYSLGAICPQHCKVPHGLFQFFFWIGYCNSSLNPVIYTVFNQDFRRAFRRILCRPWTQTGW
Experimental: NVS_GPCR_rmAdra2B is a biochemical, single-readout assay that uses extracted gene-proteins from neuroglioma/blastoma hybrid cells in a tissue-based cell-free assay. Measurements were taken 1 hour after chemical dosing in a 48-well plate.NVS_GPCR_rmAdra2B is one of one assay component(s) measured or calculated from the NVS_GPCR_rmAdra2B assay. It is designed to make measurements of radioligand binding, a form of binding reporter, as detected with scintillation counting signals by Filter-based radiodetection technology.Data from the assay component NVS_GPCR_rmAdra2B was analyzed into 1 assay endpoint. This assay endpoint, NVS_GPCR_rmAdra2B, was analyzed in the positive analysis fitting direction relative to DMSO as the negative control and baseline of activity. Using a type of binding reporter, loss-of-signal activity can be used to understand changes in the binding as they relate to the gene Adra2b. Furthermore, this assay endpoint can be referred to as a primary readout, because the performed assay has only produced 1 assay endpoint. To generalize the intended target to other relatable targets, this assay endpoint is annotated to the gpcr intended target family, where the subfamily is rhodopsin-like receptor.
Binding assays used specific radioligands (tritiated, iodinated) with non-radioactive competitive displacement ligands in agonist or antagonist protocols (as indicated) and various reference compounds and inhibitors to titrate specific binding to receptors and transporters. Most enzyme assays (CYPs, kinases, phosphatases, proteases, HDACs) used recombinant protein and specific substrates (fluorescence mostly, some colorimetric and radioactive) and inhibitors, followed by a biochemical separation of substrate and product. All assays for the biochemical HTS were initially run in duplicate at a single concentration (10 uM for CYP450 assays and 25 uM for all others). […] Each assay was run with positive and negative controls, and concurrent controls on every plate. The follow-up (secondary) screen tested active chemical-pairs in concentration series, as well as a few additional assays not tested in the primary screen, some selected negative inactives, and several cases re-run in the concentration series for confirmatory purposes.

Compound	outcome	AC50
CNC(=O)[C@H]1O[C@@H](n2cnc3c(NCc4cc(Cl)ccc4OCc4cc(C)no4)ncnc32)[C@H](O)[C@@H]1N	inactive	–
NC(=O)Cn1c(=O)cc(CCN2CCN(c3nccc4sccc34)CC2)c2ccc(F)cc21	–	0.131 µM (active)
Cc1nc(C)nc(N2C[C@@H](C)N(c3ccnc([C@@H](C)O)n3)[C@@H](C)C2)n1	inactive	–
CN1CCN(Cc2cc(-c3ccc4[nH]c(=O)oc4c3)co2)[C@@H](c2ccc(F)cc2)C1	–	15.8 µM (active)
CNCc1cc(F)ccc1Oc1ccc(Cl)c(Cl)c1	–	8.41 µM (active)
CCCCC(CC)COC(=O)CC(C(=O)OCC(CC)CCCC)S(=O)(=O)O (stereo unspecified)	–	22.4 µM (active)

biological target: rat Neurokinin-1 Receptor (NK1), Tacr1 (gene 24807) (UniProt P14600); test: NVS_GPCR_rNK1: NovaScreen (NVS) G Protein-Coupled Receptor Assay for rat Neurokinin-1 Receptor (NK1) (AID 2283309)
Sequence (P14600 whole entry, looked up): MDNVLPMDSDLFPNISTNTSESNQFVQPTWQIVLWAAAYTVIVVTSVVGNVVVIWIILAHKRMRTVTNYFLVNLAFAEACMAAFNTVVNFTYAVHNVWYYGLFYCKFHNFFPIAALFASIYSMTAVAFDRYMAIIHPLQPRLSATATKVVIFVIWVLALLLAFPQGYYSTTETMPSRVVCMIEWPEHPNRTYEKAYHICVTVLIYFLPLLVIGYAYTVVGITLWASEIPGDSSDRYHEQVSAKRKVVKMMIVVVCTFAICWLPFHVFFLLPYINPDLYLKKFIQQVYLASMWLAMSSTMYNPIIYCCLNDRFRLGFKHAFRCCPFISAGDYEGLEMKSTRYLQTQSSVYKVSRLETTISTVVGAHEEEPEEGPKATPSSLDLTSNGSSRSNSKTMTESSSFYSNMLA
Summary of the method: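 Rat submaxillary gland membranes; radioligand displacement read by filter-based scintillation counting after 1 h. Primary screen in duplicate at 25 uM; actives retested in concentration series; loss of binding fitted versus DMSO.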

Compound	outcome	AC50
Nc1ccccc1N	inactive	–
CN1CCN(Cc2cc(-c3ccc4[nH]c(=O)oc4c3)co2)[C@@H](c2ccc(F)cc2)C1	–	22 µM (active)
COc1cc(S(=O)(=O)O)c(C)cc1N=Nc1c(O)ccc2cc(S(=O)(=O)O)ccc12	–	25 µM (active)
COc1ccc(S(=O)(=O)N2C(=O)[C@@](c3ccccc3OC)(N3C[C@H](O)C[C@H]3C(=O)N(C)C)c3cc(Cl)ccc32)c(OC)c1	–	11.3 µM (active)
CCOC(=O)C(C)(C)Oc1ccc(Cl)cc1	inactive	–

biological target: rat Opioid Receptor, Non-selective Sodium (Na+) Binding, Oprm1 (gene 25601) (UniProt P33535); test: NVS_GPCR_rOpiate_NonSelectiveNa: NovaScreen (NVS) G Protein-Coupled Receptor Assay for rat Opioid Receptor, Non-selective Sodium (Na+) Binding (AID 2283311)
Sequence (P33535 whole entry, looked up): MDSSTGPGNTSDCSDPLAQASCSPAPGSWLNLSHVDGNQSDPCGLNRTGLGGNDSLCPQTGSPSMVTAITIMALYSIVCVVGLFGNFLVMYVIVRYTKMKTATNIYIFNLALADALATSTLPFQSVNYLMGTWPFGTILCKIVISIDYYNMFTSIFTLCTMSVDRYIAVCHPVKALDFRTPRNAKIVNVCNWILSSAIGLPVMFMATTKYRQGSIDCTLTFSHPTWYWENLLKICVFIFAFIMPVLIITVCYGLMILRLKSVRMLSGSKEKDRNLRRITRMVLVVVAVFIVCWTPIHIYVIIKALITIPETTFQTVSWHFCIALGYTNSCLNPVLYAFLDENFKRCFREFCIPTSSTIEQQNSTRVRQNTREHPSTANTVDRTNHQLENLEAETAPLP
Summary of the method: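 Rat forebrain membranes, radioligand displacement with filter scintillation counting, 1.5 h incubation. Screened in duplicate at 25 µM; hits then run in concentration-response up to 50 µM; loss of binding fitted versus DMSO.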

Compound	AC50	outcome
NC(=O)Cn1c(=O)cc(CCN2CCN(c3nccc4sccc34)CC2)c2ccc(F)cc21	1.38 µM (active)	–
Nc1ccc(S(=O)(=O)c2ccc(N)cc2)cc1	–	inactive
O=C(N[C@@H](Cc1ccccc1)[C@@H](O)C(=O)N1C[C@@H](O)[C@@H](O)C1)c1cc2cc(Cl)ccc2[nH]1	19.4 µM (active)	–
CN1CCN(Cc2cc(-c3ccc4[nH]c(=O)oc4c3)co2)[C@@H](c2ccc(F)cc2)C1	–	inactive
Oc1ccc2c(c1)OC[C@@H](N1CCC(O)(c3ccc(F)cc3)CC1)[C@H]2O	–	inactive
CNCc1cc(F)ccc1Oc1ccc(Cl)c(Cl)c1	25 µM (active)	–

biological target: rat Somatostatin Receptor (SST), Sstr1 (gene 25033) (UniProt P28646); test: NVS_GPCR_rSST: NovaScreen (NVS) G Protein-Coupled Receptor Assay for rat Somatostatin Receptor (SST) (AID 2283314)
Sequence (P28646 whole entry, looked up): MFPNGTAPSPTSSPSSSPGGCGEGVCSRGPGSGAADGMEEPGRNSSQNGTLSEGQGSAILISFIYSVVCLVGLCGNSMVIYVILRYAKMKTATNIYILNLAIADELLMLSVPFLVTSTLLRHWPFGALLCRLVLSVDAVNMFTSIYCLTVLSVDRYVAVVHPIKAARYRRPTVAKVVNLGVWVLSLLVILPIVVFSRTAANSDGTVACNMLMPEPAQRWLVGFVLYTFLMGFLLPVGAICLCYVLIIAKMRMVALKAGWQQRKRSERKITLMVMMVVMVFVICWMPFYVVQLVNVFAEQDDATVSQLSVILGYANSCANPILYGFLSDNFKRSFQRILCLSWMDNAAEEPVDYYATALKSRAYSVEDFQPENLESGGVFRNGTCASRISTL
Summary of the method: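 Rat forebrain membranes; radioligand displacement read by filter-based scintillation counting 1 h after dosing. Primary screen in duplicate at 25 uM. Actives (e.g., 30% inhibition) were rerun as concentration-response to 50 uM max and fitted against DMSO.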

Compound	AC50
CNC(=O)[C@H]1O[C@@H](n2cnc3c(NCc4cc(Cl)ccc4OCc4cc(C)no4)ncnc32)[C@H](O)[C@@H]1N	37.9 µM (active)
CC(C)(C)c1cc(O)c(C(C)(C)C)cc1O	3.63 µM (active)
Cc1cc(=O)[nH]c(=S)[nH]1	13.2 µM (active)
COCCOC[C@H](CC1(C(=O)NC2CCC(C(=O)O)CC2)CCCC1)C(=O)Oc1ccc2c(c1)CCC2 (stereo partly specified)	5.45 µM (active)
